Test results from PubChem BioAssay (NCI).
The panel holds about 83,000 compounds, 20% with a hit somewhere; the sample as a whole holds those more often.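 In brief: 96-well plates, 48 h treatment, single concentration, percent growth endpoint.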 A number with no mark means an inactive call. The source made the active and inactive calls.

Tested on: COLO 205 colon
Assay: NCI-60 one-dose screen, 48 h (100 = growth as untreated, 0 = no growth, -100 = all killed)
Conditions: 10 µM unless noted
Experimental: Cells are grown in 96 well plates and exposed to the test compound for 48 hours. Compounds are tested at a single concentration, which is 10^-5 M for most compounds. The reported endpoint is percent growth (GI% or GIPRCNT), where numbers from 0 - 100% represent growth inhibition, and numbers from -100% - 0 represent cell death. For example, a value of 40 represents 60% growth inhibition. A value of 0 means no net growth occurred over the course of the experiment. A value of -40 indicates 40% of cells at the beginning of the experiment died by the end of the experiment. A value of -100 means all cells are dead at the end of the experiment.
NCI-60 Human Tumor Cell Lines Screen was performed using the standard one-dose NCI protocol, which is described in more detail at https://dtp.cancer.gov/discovery_development/nci-60/default.htm.
Compounds with GIPRCNT values below 10 were considered active. Activity score was based on GIPRCNT using the following formula: […]
Score is 0 for GIPRCNT values of 100 or above, 50 for GIPRCNT values of 0, and 100 for GIPRCNT values of -100.

**Q.** COc1ccc(/C(C)=N/NC(=O)c2ccc(S(C)(=O)=O)cc2)cc1OC was tested. Which growth did it give?
**A.** Its growth is 95.3%.

**Q.** O=C(Nc1cccc(N=Cc2c(O)ccc3ccccc23)c1)c1ccccc1 was tested. Which growth did it give?
**A.** Its growth is 105%.

**Q.** CCOC(=O)C1C(=O)C=C(c2cc(OC)c(OC)c(OC)c2)CC1c1sc(N(C)Cc2ccccc2)nc1Cl (stereo not given) was tested. Which growth did it give?
**A.** Its growth is 97.1%.

**Q.** How did the growth turn out when c1ccc(-c2nnn(-c3ccccc3)n2)cc1 was run?
**A.** Its growth is 117%.

**Q.** N/C(=N\OC(=O)c1ccccc1)C(C(=O)NOC(=O)c1ccccc1)C1CCCCC1 (stereo not given) was tested. Which growth did it give?
**A.** The growth was 77.3%.

**Q.** How did the growth turn out when COC(=O)[C@H](Cc1cn(C)cn1)NC(=O)[C@H](CC(C)C)NC(=O)Nc1cc(C(F)(F)F)cc(C(F)(F)F)c1 was run?
**A.** The growth was -84.4% [100 µM] (active).

**Q.** Which growth does the source give for CCOC(=O)C(Cc1ccccc1)n1c(O)c(/C=N/c2ncc(Cc3ccc(Cl)cc3Cl)s2)sc1=S (stereo not given) here?
**A.** Its growth is -87% (active).

**Q.** CN(C)c1nc(-c2ccco2)n2nc(-c3ccc(Cl)cc3)cc2n1 was tested. Which growth did it give?
**A.** Its growth is 67.6%.

**Q.** CCCCCc1c(C)[nH]c(/C=C2\N=C(c3ccc[nH]3)C=C2Oc2ccc(OC)cc2)c1C was tested. Which growth did it give?
**A.** The growth was -83.9% [100 µM] (active).

**Q.** Which growth does the source give for CC(=O)Nc1c(Br)cc2c(c1Br)Cc1cc(Br)ccc1-2 here?
**A.** The growth was 35%.

**Q.** For COc1cc2ccc(C(C)=O)cc2cc1OC, which growth is on record?
**A.** Its growth is 97.1%.

**Q.** Which growth does the source give for Cc1ccsc1C(=O)CC(=O)C(F)(F)C(F)(F)C(F)(F)F here?
**A.** The growth was 112%.

**Q.** For COc1ccc2c(c1)C1=NN(C(=O)CO)[C@H](c3ccc(OC(F)(F)F)cc3)[C@@H]1CC2, which growth is on record?
**A.** Its growth is 110%.

**Q.** Which growth does the source give for Clc1nnc2c3ccccc3ccn12 here?
**A.** Its growth is 103%.

**Q.** How did the growth turn out when CCN1C(=O)N(CC)C2C1N=C(SC)N2/N=C/C=C/c1ccccc1OC (stereo not given) was run?
**A.** The growth was -48.9% (active).

**Q.** How did the growth turn out when CNC(=O)c1c(NC(=O)c2ccc(C(C)C)cc2)sc2c1CCC(=O)C2 was run?
**A.** Its growth is -70.3% (active).

**Q.** COc1ccc(/C=N/NC(N)=S)c(OC)n1 was tested. Which growth did it give?
**A.** The growth was 111%.

**Q.** With CCCCCCCCCCCCCC as the compound, how does the growth read?
**A.** Its growth is 108%.

**Q.** How did the growth turn out when C#CCO[C@H]1CC[C@H](OCC#C)[C@@H]2[C@H]1[C@H]1C[C@@H]3[C@@]4(C)CCC[C@@](C)(C(=O)OC)[C@@H]4CC[C@@]23C=C1C(C)C was run?
**A.** Its growth is 83.5%.

**Q.** With CCn1c(Cc2ccccc2Nc2c(Cl)cccc2Cl)nnc1SCC(=O)Nc1ccccc1C(F)(F)F as the compound, how does the growth read?
**A.** The growth was 99.1%.

**Q.** With CN1C(=O)C(C(=O)/C=C/c2ccccc2C(=O)O)C(=O)N(C)C1=O as the compound, how does the growth read?
**A.** Its growth is 114%.

**Q.** With COc1cc(CN(c2ccc(C)cc2)C2OC(=O)c3ccccc32)cc(OC)c1OC (stereo not given) as the compound, how does the growth read?
**A.** The growth was -45.5% (active).

**Q.** How did the growth turn out when COc1ccc(C(=O)O)cc1.[Ag] was run?
**A.** Its growth is 61.8%.

**Q.** Which growth does the source give for COc1ccc2nc(-c3ccc(-c4noc(-c5ccc(Cl)cc5)n4)cc3)[nH]c2c1 here?
**A.** The growth was 67.8%.

**Q.** For CCCCc1nc(Cl)c(C2CC(c3ccc(S(N)(=O)=O)cc3)=NN2c2cc(Cl)cc(Cl)c2)[nH]1 (stereo not given), which growth is on record?
**A.** Its growth is 32.2%.

**Q.** How did the growth turn out when COc1cc(Cl)cc(-c2nn(C(=O)NCCN3CCOCC3)cc2-c2ccncc2)c1 was run?
**A.** The growth was 42.3%.

**Q.** O=C(Nc1ccc(Br)cc1)c1ccc(Cl)c(Cl)c1 was tested. Which growth did it give?
**A.** The growth was 83.9%.

**Q.** Which growth does the source give for CCN(CC)c1ccc(/C=N/N=C(N)N)cc1 here?
**A.** The growth was 30.2%.

**Q.** Which growth does the source give for O=C1CCCN1C(O)CCN(Cc1ccccc1)Cc1ccc(Cl)cc1 (stereo not given) here?
**A.** Its growth is 124%.

**Q.** With CC(C)CC(=O)C(CCc1ccccn1)C(C)C (stereo not given) as the compound, how does the growth read?
**A.** The growth was 130%.

**Q.** For CC(C)OC1OC(OC(C)C)C(OC(C)C)OC1OC(C)C (stereo not given), which growth is on record?
**A.** Its growth is 112%.

**Q.** For Cc1ccc(C)c2c1SC1=NNC(Oc3ccc(Cl)cc3)=C(C#N)C(=N)N12, which growth is on record?
**A.** Its growth is 105%.

**Q.** With CCC(=O)OCc1ccc(OC)cc1 as the compound, how does the growth read?
**A.** The growth was 113%.

**Q.** For CC1(C)CN(CCNc2nccc(-c3c(-c4cccc(O)c4)nc4sccn34)n2)S(=O)(=O)N1, which growth is on record?
**A.** Its growth is 32.1%.

**Q.** Which growth does the source give for CC(=O)Oc1ccccc1C(=O)Nc1ncc([N+](=O)[O-])s1 here?
**A.** The growth was 93.2%.

**Q.** With COc1ccc2c(c1)sc1nc(-c3ccccc3)c(-c3cccc4ccccc34)n12 as the compound, how does the growth read?
**A.** Its growth is 6.28% (active).

**Q.** Which growth does the source give for S=C(S)Oc1cccc2cccnc12 here?
**A.** The growth was 111%.

**Q.** How did the growth turn out when CCN1CCN(Cc2ccc(NC(=O)Nc3ccc(-n4ccc5c(NC(=O)c6ccccc6)nccc54)cc3)cc2C(F)(F)F)CC1 was run?
**A.** Its growth is -87.5% (active).

**Q.** How did the growth turn out when O=C(N/N=C/c1ccccc1O)c1ccncc1 was run?
**A.** Its growth is 27.4%.

**Q.** CCOC(=O)c1cc(C(=O)OCC)c(C)nc1C was tested. Which growth did it give?
**A.** The growth was 109%.
